What all share (conditions): mRNA level, 48 h; actives raise or lower the signal
Read-out in one assay: CYP4A11 (gene 1579)
Description: LTEA_HepaRG_CYP4A11: Life Technologies and Expression Analysis (LTEA) Assay for CYP4A11 using HepaRG (AID 2283486). Put shortly:
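Readout is CYP4A11 mRNA induction or suppression (qRT-PCR, ACTB/GAPDH/POLR2A normalization) in human HepaRG cells after 48 h chemical treatment, concentrations to 100 uM in 0.5% DMSO, fitted bidirectionally against vehicle.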

Read-out in assay [1]: Cytochrome P450 3A4 (Homo sapiens) (UniProt P08684)
In words: LTEA_HepaRG_CYP3A4: Life Technologies and Expression Analysis (LTEA) Assay for CYP3A4 using HepaRG (AID 2283487). Put shortly:
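Differentiated HepaRG cells in serum-free induction medium exposed in duplicate for 48 h to 8 half-log concentrations up to 100 uM in 0.5% DMSO. CYP3A4 mRNA measured by qRT-PCR normalized to ACTB, GAPDH and POLR2A; bidirectional fit versus DMSO.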

Read-out in assay [2]: DNA damage-inducible transcript 3 (DDIT3), DDIT3 (gene 1649)
In words: LTEA_HepaRG_DDIT3: Life Technologies and Expression Analysis (LTEA) Assay for DNA damage-inducible transcript 3 (DDIT3) using HepaRG (AID 2283488). Put shortly: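 HepaRG plated 48 h, switched to serum-free induction medium, dosed 48 h (100 uM top, half-log, 8 pts, 0.5% DMSO, n=2); RNA isolated; DDIT3 by qRT-PCR; bidirectional curve fit vs DMSO.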

Read-out in assay [3]: Pro-epidermal growth factor (Homo sapiens) (UniProt P01133)
In words: LTEA_HepaRG_EGF: Life Technologies and Expression Analysis (LTEA) Assay for Epidermal growth factor (EGF) using HepaRG (AID 2283489). Put shortly: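 EGF expression changes in human HepaRG cells are scored by bidirectional fitting relative to 0.5% DMSO controls. Chemicals are tested at eight half-log concentrations up to 100 uM for 48 h in serum-free induction medium.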

Read-out in assay [4]: Early growth response protein 1 (EGR1) transcription factor, EGR1 (gene 1958)
In words: LTEA_HepaRG_EGR1: Life Technologies and Expression Analysis (LTEA) Assay for Early growth response protein 1 (EGR1) transcription factor using HepaRG (AID 2283490). Put shortly: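 Read-out is EGR1 mRNA level by qRT-PCR, normalized to three housekeeping genes and analysed for gain or loss of signal against 0.5% DMSO. Source cells: human HepaRG, treated 48 h at up to 100 uM in half-log dilutions.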

Read-out in assay [5]: Ezrin (EZR), EZR (gene 7430)
Description: LTEA_HepaRG_EZR: Life Technologies and Expression Analysis (LTEA) Assay for Ezrin (EZR) using HepaRG (AID 2283491). Put shortly: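 Differentiated human HepaRG cells, 48 h after plating, were exposed in serum-free induction medium for 48 hours to eight half-log concentrations up to 100 uM in 0.5% DMSO. EZR mRNA was measured by TaqMan qRT-PCR, normalized to ACTB, GAPDH and POLR2A, and fitted bidirectionally against DMSO.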

Read-out in assay [6]: Cytochrome P450 3A7 (Homo sapiens) (UniProt P24462)
Description: LTEA_HepaRG_CYP3A7: Life Technologies and Expression Analysis (LTEA) Assay for CYP3A7 using HepaRG (AID 2283492). A digest of the protocol: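 Cells were thawed, plated, cultured 48 h, then treated for a further 48 h with chemicals (eight-point half-log series from 100 uM, 0.5% DMSO). RNA was isolated and CYP3A7 expression quantified by qRT-PCR normalised to ACTB, GAPDH and POLR2A.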

Read-out in the next assay: CYP3A5 (gene 1577)
Description: LTEA_HepaRG_CYP3A5: Life Technologies and Expression Analysis (LTEA) Assay for CYP3A5 using HepaRG (AID 2283493). Put shortly: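 HepaRG plated 48 h, switched to serum-free induction medium, chemicals added 48 h (max 100 uM, half-log, 0.5% DMSO). RNA isolated; CYP3A5 by TaqMan qRT-PCR. Gain/loss vs DMSO.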

Read-out in assay [7]: Fatty Acid-Binding Protein 1 (FABP1), FABP1 (gene 2168)
Description: LTEA_HepaRG_FABP1: Life Technologies and Expression Analysis (LTEA) Assay for Fatty Acid-Binding Protein 1 (FABP1) using HepaRG (AID 2283494). Put shortly:
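HepaRG, 48 h post-plating switched to serum-free induction medium, then dosed 48 h (duplicate, 8 pts, ≤100 uM, 0.5% DMSO). RNA → Fluidigm TaqMan qRT-PCR, FABP1 normed to ACTB/GAPDH/POLR2A. Bidirectional curve fit vs DMSO.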

Read-out in assay [8]: Cytochrome P450 4A22 (Homo sapiens) (UniProt Q5TCH4)
In words: LTEA_HepaRG_CYP4A22: Life Technologies and Expression Analysis (LTEA) Assay for Cytochrome P450 4A22 (CYP4A22) using HepaRG (AID 2283495). A digest of the protocol:
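Cryopreserved HepaRG cells, plated and cultured 48 h, then switched to serum-free induction medium and treated 48 h (duplicates, up to 100 uM, half-log steps, 0.5% DMSO). Expression change of CYP4A22 was fitted bidirectionally against vehicle.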

Read-out in assay [9]: Cytochrome P450 7A1 (Homo sapiens) (UniProt P22680)
In words: LTEA_HepaRG_CYP7A1: Life Technologies and Expression Analysis (LTEA) Assay for Cytochrome P450 7A1 (CYP7A1) using HepaRG (AID 2283496). A digest of the protocol:
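HepaRG cells plated 48 h, then switched to serum-free induction medium and exposed in duplicate for 48 h to 8-point half-log series from 100 uM in 0.5% DMSO. CYP7A1 mRNA by qRT-PCR (TaqMan), normalized to ACTB/GAPDH/POLR2A; bidirectional fit versus DMSO.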

Read-out in assay [10]: Glutathione S-Transferase (GSTA2), GSTA2 (gene 2939)
Description: LTEA_HepaRG_GSTA2: Life Technologies and Expression Analysis (LTEA) Assay for Glutathione S-Transferase (GSTA2) using HepaRG (AID 2283497). A digest of the protocol:
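HepaRG, 48 h dosing, 8-pt half-log CRC from 100 uM, 0.5% DMSO vehicle, n=2; RNA → Fluidigm TaqMan qRT-PCR; GSTA2 vs ACTB/GAPDH/POLR2A; gain/loss fit vs DMSO.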

Read-out in assay [11]: Glutamate-cysteine ligase catalytic (GCLC), GCLC (gene 2729)
In words: LTEA_HepaRG_GCLC: Life Technologies and Expression Analysis (LTEA) Assay for Glutamate-cysteine ligase catalytic (GCLC) using HepaRG (AID 2283498). Put shortly:
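Read-out is GCLC transcript level by Fluidigm-based TaqMan qRT-PCR, normalized to three housekeeping genes and fitted in both directions relative to 0.5% DMSO. Human HepaRG cells received chemicals for 48 h, up to 100 uM.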

Read-out in assay [12]: Glutamate-cysteine ligase regulatory (GCLM), GCLM (gene 2730)
Description: LTEA_HepaRG_GCLM: Life Technologies and Expression Analysis (LTEA) Assay for Glutamate-cysteine ligase regulatory (GCLM) using HepaRG (AID 2283500). A digest of the protocol: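 Cells were plated, cultured 48 h, switched to serum-free induction medium, then dosed in duplicate for 48 h at eight half-log concentrations up to 100 uM. RNA was then profiled by qRT-PCR; gain or loss versus DMSO was fitted.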

Read-out in assay [13]: Heat shock 70 kDa protein 1 (HSPA1A), gene 3303
Description: LTEA_HepaRG_HSPA1A: Life Technologies and Expression Analysis (LTEA) Assay for Heat shock 70 kDa protein 1 (HSPA1A) using HepaRG (AID 2283502). Put shortly: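 Readout is HSPA1A transcript level by microfluidic qRT-PCR, normalized to three housekeeping genes and analysed for gain or loss of signal relative to 0.5% DMSO. Human HepaRG cultures received test chemicals for 48 h at up to 100 uM.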

Read-out in assay [14]: Hypoxia-inducible factor 1-alpha (Homo sapiens) (UniProt Q16665)
In words: LTEA_HepaRG_HIF1A: Life Technologies and Expression Analysis (LTEA) Assay for Hypoxia-inducible factor 1 (HIF1A) Trancription factor using HepaRG (AID 2283503). Put shortly:
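Differentiated HepaRG cells in serum-free induction medium exposed 48 h, in duplicate, to 8-point half-log series from 100 uM in 0.5% DMSO. HIF1A mRNA measured by TaqMan qRT-PCR, normalized to ACTB/GAPDH/POLR2A, fitted bidirectionally versus DMSO.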

Read-out in assay [15]: 3-Hydroxy-3-Methylglutaryl-CoA Synthase 2 (HMGCS2), HMGCS2 (gene 3158)
Description: LTEA_HepaRG_HMGCS2: Life Technologies and Expression Analysis (LTEA) Assay for 3-Hydroxy-3-Methylglutaryl-CoA Synthase 2 (HMGCS2) using HepaRG (AID 2283504). Put shortly: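 Expression of HMGCS2 in human HepaRG liver cells is measured by qRT-PCR 48 h after dosing (highest 100 uM, half-log series, 0.5% DMSO). Values come from bidirectional concentration-response fitting with DMSO as baseline.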

Read-out in a further assay: HGF (gene 3082)
In words: LTEA_HepaRG_HGF: Life Technologies and Expression Analysis (LTEA) Assay for Hepatocyte Growth Facto (HGF) using HepaRG (AID 2283505). A digest of the protocol: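 Gain or loss of HGF mRNA in human HepaRG liver cells after 48 h chemical exposure; eight concentrations up to 100 uM with 0.5% DMSO vehicle, quantified by TaqMan qRT-PCR.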

Read-out in assay [16]: growth arrest and DNA damage 45 (GADD45G), GADD45G (gene 10912)
Description: LTEA_HepaRG_GADD45G: Life Technologies and Expression Analysis (LTEA) Assay for growth arrest and DNA damage 45 (GADD45G) using HepaRG (AID 2283499). A digest of the protocol:
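Human hepatic HepaRG line treated 48 h with chemicals (eight concentrations, half-log steps from 100 uM); transcript induction or repression of GADD45G scored by qRT-PCR versus DMSO vehicle.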

Activity calls are given as the source filed them. The calls were made as follows: active = hit-call score of the fitted dose curve at least 0.9, where 1 is the maximum; inactive = score below 0.9.

Our source for the outcome and AC50 values is PubChem BioAssay (EPA / NIEHS).

Hypoxia-inducible factor 1-alpha (Homo sapiens), sequence (Q16665 whole entry, looked up): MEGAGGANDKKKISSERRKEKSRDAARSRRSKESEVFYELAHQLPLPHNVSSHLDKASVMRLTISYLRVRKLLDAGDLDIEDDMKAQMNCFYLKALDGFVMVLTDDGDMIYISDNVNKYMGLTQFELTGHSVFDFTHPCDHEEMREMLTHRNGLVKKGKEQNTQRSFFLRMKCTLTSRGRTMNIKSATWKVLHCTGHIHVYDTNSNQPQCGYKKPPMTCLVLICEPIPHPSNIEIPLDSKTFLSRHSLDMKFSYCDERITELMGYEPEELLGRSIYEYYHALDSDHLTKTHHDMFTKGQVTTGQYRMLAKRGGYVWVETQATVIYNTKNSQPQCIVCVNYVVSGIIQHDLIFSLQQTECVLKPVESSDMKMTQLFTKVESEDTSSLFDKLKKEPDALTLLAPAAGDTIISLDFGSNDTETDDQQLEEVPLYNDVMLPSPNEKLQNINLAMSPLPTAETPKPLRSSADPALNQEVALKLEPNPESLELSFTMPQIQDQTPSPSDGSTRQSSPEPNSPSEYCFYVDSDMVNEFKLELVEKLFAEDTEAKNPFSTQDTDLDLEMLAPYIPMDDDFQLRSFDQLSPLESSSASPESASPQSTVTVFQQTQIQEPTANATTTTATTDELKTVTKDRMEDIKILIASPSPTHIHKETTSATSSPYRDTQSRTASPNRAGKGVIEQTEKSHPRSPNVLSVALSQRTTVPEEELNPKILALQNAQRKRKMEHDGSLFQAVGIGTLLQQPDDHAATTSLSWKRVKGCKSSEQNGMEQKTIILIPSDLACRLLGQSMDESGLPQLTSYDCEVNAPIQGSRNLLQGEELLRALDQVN
Cytochrome P450 3A4 (Homo sapiens), sequence (P08684 whole entry, looked up): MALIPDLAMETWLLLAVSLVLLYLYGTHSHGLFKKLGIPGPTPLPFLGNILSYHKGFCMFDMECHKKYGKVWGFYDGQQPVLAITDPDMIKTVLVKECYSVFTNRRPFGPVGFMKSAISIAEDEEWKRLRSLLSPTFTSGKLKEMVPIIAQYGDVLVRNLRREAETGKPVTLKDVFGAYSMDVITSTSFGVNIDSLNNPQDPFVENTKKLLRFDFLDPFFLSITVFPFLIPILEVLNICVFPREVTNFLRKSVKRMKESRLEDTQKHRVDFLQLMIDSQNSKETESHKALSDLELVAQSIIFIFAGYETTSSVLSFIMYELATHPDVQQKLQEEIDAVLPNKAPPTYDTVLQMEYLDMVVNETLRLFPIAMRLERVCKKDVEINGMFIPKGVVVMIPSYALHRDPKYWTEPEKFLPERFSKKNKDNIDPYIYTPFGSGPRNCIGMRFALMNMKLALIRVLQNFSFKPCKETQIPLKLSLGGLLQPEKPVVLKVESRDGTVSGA
Cytochrome P450 3A7 (Homo sapiens), sequence (P24462 whole entry, looked up): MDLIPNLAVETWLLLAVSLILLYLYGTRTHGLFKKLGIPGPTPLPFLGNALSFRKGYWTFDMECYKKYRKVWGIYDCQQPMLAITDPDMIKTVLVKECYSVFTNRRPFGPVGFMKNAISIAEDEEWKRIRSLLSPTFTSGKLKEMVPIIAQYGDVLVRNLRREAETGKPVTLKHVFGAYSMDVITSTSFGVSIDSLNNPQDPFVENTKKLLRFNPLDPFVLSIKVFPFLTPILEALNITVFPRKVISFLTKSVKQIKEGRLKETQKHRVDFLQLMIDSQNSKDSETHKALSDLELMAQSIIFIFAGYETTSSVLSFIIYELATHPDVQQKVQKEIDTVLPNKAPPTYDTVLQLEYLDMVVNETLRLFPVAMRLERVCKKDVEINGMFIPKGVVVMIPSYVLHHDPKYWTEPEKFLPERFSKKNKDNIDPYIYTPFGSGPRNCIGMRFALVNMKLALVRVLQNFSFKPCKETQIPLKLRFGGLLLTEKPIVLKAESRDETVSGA

For `CCCCCCCCOC(=O)c1ccccc1C(=O)OCCCCCCCC`, the outcome (with CYP4A11 (gene 1579); in [1]; in [2]; in assay [3]; in [4]; in [5]) was inactive. Besides, the compound was classed as inactive (in assay [6]; with CYP3A5 (gene 1577); in [7]; in assay [8]; in assay [9]; in assay [10]). In addition, the result (in [11]; in assay [12]; in assay [13]; in [14]; in [15]; with HGF (gene 3082)) was inactive.

As for `CCCN(CCC)N=O`, the outcome (in the assay with CYP4A11 (gene 1579); in assay [1]; in assay [2]; in [3]; in assay [4]; in assay [5]) was inactive. In addition, the call (in [6]; in the assay with CYP3A5 (gene 1577); in [7]; in assay [8]; in [9]; in assay [10]) was inactive. Also, the outcome in assay [11], in assay [16], in assay [12], in assay [13], in assay [14] and in assay [15] was inactive. Besides, the compound was classed as inactive with HGF (gene 3082).

Usually AC50 stands for the midpoint of the concentration-response curve, whichever way the signal moves. Turning to `CN(C)c1nc(=O)n(C2CCCCC2)c(=O)n1C`, the call (with CYP4A11 (gene 1579); in [2]; in assay [3]; in assay [4]; in [5]; with CYP3A5 (gene 1577)) was inactive. The compound was classed as inactive in assay [7], in assay [8], in assay [9], in [10], in assay [11] and in assay [12]. For the same compound, the compound was classed as inactive (in [13]; in assay [14]; in [15]; with HGF (gene 3082)). The values for the AC50 in assay [1] and in [6] were 50 µM (active) and 28.6 µM (active), respectively.

For `C1CC2OC2CC1C1CO1` (stereo not given), the compound was called inactive (in the assay with CYP4A11 (gene 1579); in assay [1]; in assay [2]; in assay [3]; in [4]; in assay [5]). The outcome (in [6]; with CYP3A5 (gene 1577); in assay [7]; in assay [8]; in [9]; in [10]) was inactive. The result in assay [11], in [16], in assay [12], in assay [13], in assay [14] and in assay [15] was inactive. For the same compound, the compound was classed as inactive in the assay with HGF (gene 3082).

In the case of `O=C(NC(=O)c1c(F)cccc1F)Nc1cc(Cl)c(OC(F)(F)C(F)F)c(Cl)c1`, the compound was classed as inactive (with CYP4A11 (gene 1579); in [1]; in [2]; in [3]; in assay [4]; in [5]). In addition, the compound was classed as inactive (in assay [6]; in the assay with CYP3A5 (gene 1577); in assay [8]; in assay [10]; in [11]; in [12]). In addition, the compound was classed as inactive (in [13]; in assay [14]; in the assay with HGF (gene 3082)). Besides, the AC50 is 25.1 µM (active) in assay [7], 13.6 µM (active) in assay [9] and 34.7 µM (active) in assay [15].

As to `CN(C)CCO`, the compound was called inactive (in the assay with CYP4A11 (gene 1579); in [1]; in [2]; in [3]; in assay [4]; in assay [5]). Moreover, the outcome (in assay [6]; with CYP3A5 (gene 1577); in [7]; in [8]; in assay [9]; in [10]) was inactive. Further, the compound was classed as inactive (in assay [16]; in [12]; in assay [13]; in assay [14]; in [15]; with HGF (gene 3082)).
